Records with an inconclusive call do not appear. The source made the active and inactive calls. How the calls were made is not given here.

A short description of the assay: apoptosis induction over several timepoints, melanoma line – cell-based, LOX IMVI, luminescence, multiple timepoints, dry powder, mechanism study for HRAS target identification, dose response (AID 652072). As to conditions: caspase 3/7 luminescence; series mostly up to 35 µM; caspase 3/7 activation: at the top concentration.
For `Cc1onc(C(=O)N2CCN(C(c3ccc(Cl)cc3)c3ccc(Cl)cc3)CC2)c1[N+](=O)[O-]`, the “caspase 3/7 activation” value was 28% (inactive).

As for `C#CCCCC(=O)NCCOCCOCCOc1ccc(N(C(=O)CCl)C(C(=O)NCCc2ccccc2)c2cccs2)cc1Cl` (centres undefined), the “caspase 3/7 activation” value was 15.5% (inactive).

In the case of `Cc1onc(C(=O)N2CCN(C(c3ccc(Cl)cc3)c3ccc(OCCOCCOCCNC(=O)OC(C)(C)C)cc3)CC2)c1[N+](=O)[O-]` (centres undefined), the “caspase 3/7 activation” value was 10.7% (inactive).

With `CCC(=O)N(c1ccc(OC)c(Cl)c1)C(C(=O)NCCc1ccccc1)c1cccs1` (centres undefined), the “caspase 3/7 activation” value was -0.966% (inactive).

The values are drawn from PubChem BioAssay AID652072 (Broad Institute, 2013).
